Growth data for eight compounds are collected here from PubChem BioAssay (NCI).

Experiment in all cases: NCI-60 one-dose screen, 48 h (100 = growth as untreated, 0 = no growth, -100 = all killed)
The test system of test [1] is SK-MEL-2 melanoma. Particulars: 10 µM unless noted.
For test [2], the system named is EKVX NSCLC. Particulars: 10 µM unless noted.
The subject of test [3] is SN12C renal. Particulars: 10 µM unless noted.
Test [4] relates to UO-31 renal. The following applies: 10 µM unless noted.
In test [5] the test system is TK-10 renal. Particulars: 10 µM unless noted.
For test [6], the system named is ACHN renal. Particulars: 10 µM unless noted.
In test [7] the test system is CAKI-1 renal. The following applies: 10 µM unless noted.
In test [8] the test system is A498 renal. The following applies: 10 µM unless noted.
Test [9] has as its system CCRF-CEM leukemia. The following applies: 10 µM unless noted.
Test [10] deals with MOLT-4 leukemia. The following applies: 10 µM unless noted.
For test [11], the system named is SR leukemia. Particulars: 10 µM unless noted.
In test [12] the test system is RPMI-8226 leukemia. The following applies: 10 µM unless noted.
The test system of test [13] is OVCAR-8 ovarian. Particulars: 10 µM unless noted.
The subject of test [14] is OVCAR-5 ovarian. The following applies: 10 µM unless noted.
The subject of test [15] is OVCAR-4 ovarian. The following applies: 10 µM.
Test [16] relates to IGROV1 ovarian. The following applies: 10 µM unless noted.
For test [17], the system named is OVCAR-3 ovarian. The following applies: 10 µM unless noted.
Test [18] deals with HS 578T breast. Particulars: 10 µM unless noted.
Test [19] concerns NCI/ADR-RES ovarian. The following applies: 10 µM unless noted.
The subject of test [20] is SK-OV-3 ovarian. Particulars: 10 µM unless noted.

The structures appear in SMILES notation. The panel holds about 83,000 compounds, 20% with a hit somewhere; the sample as a whole holds those more often.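 Growth was measured after 48 h exposure to one concentration of compound in 96-well plates. Values under 10 count as active.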 Values without a mark were called inactive. Active and inactive are the calls of the source.

Consider `CCCN1CC(c2ccc(OC)c(OC)c2)=C(c2cn(C(=O)OCC)c3ccccc23)C1=O`, for which the growth was 53.3% in test [1]; 55.6% in [2]; 53% in test [3]; 39.4% in test [4]; 89.6% in test [5]; 37% in [6]. Also, the growth in [7] is 25.8%; in [8] it was -11.4% (active); in test [9] it was 78.8%; in test [10], 38.7%; in test [11], 25.3%; in test [12], 63.8%. Also, the growth in test [13] is 71.5%; in test [14], 83.1%; in test [15], 62.3%; in test [16] it was 40.2%; in test [17], 2% (active); in test [18] it was 48.1%. Further, the growth in [19] was 29.5%.
For the compound `C=C(C)[C@@H]1CC[C@]2(C(N)=O)CC[C@]3(C)[C@H](CC[C@@H]4[C@@]5(C)C/C(=C/c6cccnc6)C(=O)C(C)(C)[C@@H]5CC[C@]43C)[C@@H]12`, the growth was -47.4% [100 µM] (active) in [1]; 21.2% [100 µM] in test [2]; 18.5% [100 µM] in [3]; 10.2% [100 µM] in test [4]; 23.5% [100 µM] in test [5]; 7.09% [100 µM] (active) in test [6]. The growth in [7] is 8.38% [100 µM] (active); in test [8] it was 17.3% [100 µM]; in test [9], 7.08% [100 µM] (active); in test [10], 2.39% [100 µM] (active); in test [11], 10.7% [100 µM]; in test [12], 6.37% [100 µM] (active). In addition, the growth is 20.3% [100 µM] in test [13]; -6.45% [100 µM] (active) in test [14]; 12.9% [100 µM] in [20]; 14.9% [100 µM] in test [16]; 12.5% [100 µM] in [17]; 25.5% [100 µM] in [18].
For `CCN(CC)c1ccc(/C=C/c2ccc3cc(C)ccc3[n+]2CC)cc1`, the growth in test [1] was -32.3% (active); in test [2] it was 11.8%; in test [3], 14.2%; in test [4] it was 5.46% (active); in test [5] it was -4.22% (active); in test [6], 0.905% (active). Besides, the growth in [7] was 15.7%; in [8], 5.43% (active); in test [9], 6.14% (active); in test [10], -15.3% (active); in [11], -17.6% (active); in test [12], -8.91% (active). In addition, the growth in [13] is 2.3% (active); in [14], 26.8%; in [20], -11.6% (active); in [16], 26.5%; in test [17], 14.9%; in [18] it was 46.5%. Also, the growth in [19] is 45.7%.
As for `COc1ncc(-c2ccc3nc(N)n(-c4ccccc4C(F)(F)F)c(=O)c3c2)cc1S(=O)(=O)Nc1ccc(F)cc1F`, the growth is 29.2% in test [1]; 20.9% in [2]; 56% in [3]; -13.4% (active) in [4]; 54.5% in test [5]; 69.3% in test [6]. For the same compound, the growth in test [7] was 17.3%; in test [8] it was -22.2% (active); in [9], 24.5%; in test [10] it was 74.5%; in test [11], 39%; in [12], 2.65% (active). Moreover, the growth is 50.1% in test [13]; 14.7% in test [14]; 72.1% in [20]; 8.17% (active) in test [16]; 6.35% (active) in test [17]; 42.3% in [18]. For the same compound, the growth in test [19] was 25.4%.
As to `C=C(C)[C@@H]1CC[C@]2(C(=O)NCCNCCNC(=O)OC(C)(C)C)CC[C@]3(C)[C@H](CC[C@@H]4[C@@]5(C)CCC(=O)C(C)(C)[C@@H]5CC[C@]43C)[C@@H]12`, the growth in test [1] is 41.7% [100 µM]; in [2] it was 53.5% [100 µM]; in test [3], 39.9% [100 µM]; in [4], 17.4% [100 µM]; in [5], 54% [100 µM]; in test [6] it was 23.5% [100 µM]. Further, the growth in [7] is 18.6% [100 µM]; in test [8], 58.7% [100 µM]; in [9], 14.9% [100 µM]; in [10] it was 11.7% [100 µM]; in [11] it was 52.4% [100 µM]; in test [12], 22.2% [100 µM]. The growth was 44.4% [100 µM] in test [13]; 60.4% [100 µM] in test [14]; 49.8% [100 µM] in test [20]; 34.7% [100 µM] in [16]; 32.3% [100 µM] in test [17]; 37.8% [100 µM] in test [18].
In the case of `CC1(C)CC[C@]23CC[C@]4(C)[C@H](CC[C@@H]5[C@@]6(C)C/C(=C/c7ccncc7)C(=O)C(C)(C)[C@@H]6CC[C@]54C)[C@H]2[C@H]1OC3=O`, the growth in test [1] is 29.5% [100 µM]; in test [2], 85.5% [100 µM]; in [3], 65.6% [100 µM]; in test [4] it was 91.8% [100 µM]; in test [5], 51.5% [100 µM]; in test [6] it was 43.9% [100 µM]. Moreover, the growth is 50.8% [100 µM] in test [7]; 58.6% [100 µM] in [8]; 79.3% [100 µM] in test [9]; 69.1% [100 µM] in [10]; 93.5% [100 µM] in [11]; 41.1% [100 µM] in [12]. In addition, the growth in [13] is 51.9% [100 µM]; in test [14] it was 111% [100 µM]; in test [20], 47.7% [100 µM]; in test [16], 70.1% [100 µM]; in [17] it was 85.2% [100 µM]; in test [18], -3.34% [100 µM] (active). Also, in test [19], the growth is 64.4% [100 µM].
As for `C=C(CC(=O)OC)C(C)=O`, the growth was 118% in [1]; 99% in test [2]; 100% in test [3]; 88.2% in [4]; 107% in test [5]; 109% in [6]. The growth in [7] was 101%; in test [8], 95.1%; in test [9], 118%; in test [10], 95.2%; in test [11] it was 112%; in [12] it was 120%. Besides, the growth in test [13] was 107%; in test [14], 112%; in test [20] it was 103%; in test [16], 101%; in [17] it was 106%; in test [18] it was 96.5%. In [19], the growth was 113%.
On to `CCCCCn1c(C)cc(/C=C\c2ccc3cc(C)ccc3[n+]2C)c1C`, for which the growth was -81.9% (active) in test [1]; -47.9% (active) in test [2]; -90.3% (active) in test [3]; -61.4% (active) in [4]; -57.6% (active) in [5]; -89.3% (active) in test [6]. For the same compound, the growth in test [7] was -80.3% (active); in test [8] it was -46% (active); in test [9], -13.3% (active); in [10] it was 7.02% (active); in test [11], 9.57% (active); in [12], -43.5% (active). Also, the growth in test [13] was -69.5% (active); in test [14], 12%; in [15], -8.22% (active); in test [16] it was -84% (active); in test [18] it was -24.4% (active).
